Data as given in PubChem BioAssay.
The source made the active and inactive calls.

Assays:
[1] = small molecules captured by biotinylated probe aFSTL3 – biochemical, small-molecule microarray, fluorescence 635/667, stem cell growth factor project, primary screen (AID 1064); conditions: higher = more signal;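 note: measures binding of the biotinylated anti-FSTL3 antibody to printed compounds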
[2] = binders from COS7 lysate, DM2A8 probe, primary screen, torsin A project, cell lysate, small-molecule microarray, fluorescence 635/667 (AID 1065); conditions: higher = more signal, COS7 lysate expressing mutant human TOR1A
[3] = small molecules captured by biotinylated probe aFGF2 – biochemical, small-molecule microarray, fluorescence 635/667, stem cell growth factor project, primary screen (AID 1067); conditions: higher = more signal;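 note: measures binding of biotinylated aFGF2 protein to printed compounds on slides; z-score merges feature fluorescence and signal-to-noise across triplicate slides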
[4] = small molecules captured by biotinylated probe aFGF10 – biochemical, small-molecule microarray, fluorescence 635/667, stem cell growth factor project, primary screen (AID 1071); conditions: higher = more signal;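 note: score merges 667 nm spot intensity and signal to noise from triplicate slides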
[5] = molecular target: Neurogenic locus notch homolog protein 2 (Homo sapiens) (UniProt Q04721); experiment: small molecules binding Notch2 protein – biochemical, small-molecule microarray, 635 nm fluorescence, stem cell growth factors, primary screen (AID 1073); conditions: higher = more signal
Neurogenic locus notch homolog protein 2 (Homo sapiens), sequence (Q04721 whole entry, looked up, canonical isoform): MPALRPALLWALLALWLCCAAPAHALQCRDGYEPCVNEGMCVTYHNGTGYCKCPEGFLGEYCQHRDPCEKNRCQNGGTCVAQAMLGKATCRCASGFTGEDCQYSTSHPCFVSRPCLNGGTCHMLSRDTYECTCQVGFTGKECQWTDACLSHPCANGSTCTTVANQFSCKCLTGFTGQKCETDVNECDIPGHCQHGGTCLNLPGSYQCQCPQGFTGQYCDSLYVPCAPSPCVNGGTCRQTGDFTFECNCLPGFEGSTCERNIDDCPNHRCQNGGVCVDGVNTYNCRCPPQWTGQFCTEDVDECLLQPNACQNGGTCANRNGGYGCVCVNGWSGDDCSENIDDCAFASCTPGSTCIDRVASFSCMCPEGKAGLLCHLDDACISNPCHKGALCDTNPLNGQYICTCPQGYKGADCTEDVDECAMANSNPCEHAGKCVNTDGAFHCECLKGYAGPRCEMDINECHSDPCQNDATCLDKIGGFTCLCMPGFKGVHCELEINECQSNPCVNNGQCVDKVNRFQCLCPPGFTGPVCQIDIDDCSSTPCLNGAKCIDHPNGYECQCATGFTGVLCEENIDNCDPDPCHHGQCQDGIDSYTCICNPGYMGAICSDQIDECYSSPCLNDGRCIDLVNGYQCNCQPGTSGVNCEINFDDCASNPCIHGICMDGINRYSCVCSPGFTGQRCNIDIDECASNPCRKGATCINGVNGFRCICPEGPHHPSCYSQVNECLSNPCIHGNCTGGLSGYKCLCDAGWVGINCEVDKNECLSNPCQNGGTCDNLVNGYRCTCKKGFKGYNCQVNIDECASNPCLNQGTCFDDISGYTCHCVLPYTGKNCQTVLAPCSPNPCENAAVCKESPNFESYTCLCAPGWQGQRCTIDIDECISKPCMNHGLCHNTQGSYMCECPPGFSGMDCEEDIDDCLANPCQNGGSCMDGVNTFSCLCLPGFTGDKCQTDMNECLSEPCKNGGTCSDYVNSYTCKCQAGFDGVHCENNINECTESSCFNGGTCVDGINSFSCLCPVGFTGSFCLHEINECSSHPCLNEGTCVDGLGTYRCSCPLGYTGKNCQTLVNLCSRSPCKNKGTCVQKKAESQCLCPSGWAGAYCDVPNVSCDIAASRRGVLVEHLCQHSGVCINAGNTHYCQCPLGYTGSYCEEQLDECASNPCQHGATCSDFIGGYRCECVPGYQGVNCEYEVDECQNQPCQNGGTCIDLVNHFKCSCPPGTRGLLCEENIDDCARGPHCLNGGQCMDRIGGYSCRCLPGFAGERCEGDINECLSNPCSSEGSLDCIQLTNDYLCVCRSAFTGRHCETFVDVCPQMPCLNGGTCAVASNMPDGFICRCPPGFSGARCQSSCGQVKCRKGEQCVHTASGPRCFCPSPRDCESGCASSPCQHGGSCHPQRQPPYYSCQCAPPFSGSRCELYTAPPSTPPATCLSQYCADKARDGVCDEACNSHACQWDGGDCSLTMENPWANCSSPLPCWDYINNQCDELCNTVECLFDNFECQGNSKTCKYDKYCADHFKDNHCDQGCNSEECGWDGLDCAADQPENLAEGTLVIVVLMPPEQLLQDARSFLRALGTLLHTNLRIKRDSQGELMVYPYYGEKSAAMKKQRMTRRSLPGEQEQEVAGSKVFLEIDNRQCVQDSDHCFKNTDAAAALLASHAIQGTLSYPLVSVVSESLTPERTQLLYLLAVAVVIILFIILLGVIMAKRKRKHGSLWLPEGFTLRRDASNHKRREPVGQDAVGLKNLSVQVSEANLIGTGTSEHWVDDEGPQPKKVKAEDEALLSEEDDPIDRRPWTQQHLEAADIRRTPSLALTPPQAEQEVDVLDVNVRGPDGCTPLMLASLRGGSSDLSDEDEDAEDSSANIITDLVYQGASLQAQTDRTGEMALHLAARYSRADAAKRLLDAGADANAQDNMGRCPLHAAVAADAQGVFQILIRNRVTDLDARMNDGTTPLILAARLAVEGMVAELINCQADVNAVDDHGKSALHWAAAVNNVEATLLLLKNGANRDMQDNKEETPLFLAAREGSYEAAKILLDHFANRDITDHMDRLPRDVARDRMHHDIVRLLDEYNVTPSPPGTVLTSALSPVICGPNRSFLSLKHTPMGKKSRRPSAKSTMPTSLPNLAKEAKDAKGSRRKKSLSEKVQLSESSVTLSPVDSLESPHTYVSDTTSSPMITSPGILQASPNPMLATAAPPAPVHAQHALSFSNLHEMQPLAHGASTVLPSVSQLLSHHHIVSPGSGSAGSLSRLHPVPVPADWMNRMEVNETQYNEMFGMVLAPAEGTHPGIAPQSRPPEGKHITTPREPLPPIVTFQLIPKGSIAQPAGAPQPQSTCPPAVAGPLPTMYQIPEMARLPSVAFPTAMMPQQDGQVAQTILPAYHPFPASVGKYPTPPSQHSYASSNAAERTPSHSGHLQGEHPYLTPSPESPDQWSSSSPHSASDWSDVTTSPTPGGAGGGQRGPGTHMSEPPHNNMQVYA

[6] = molecular target: Pro-neuregulin-1, membrane-bound isoform (Homo sapiens) (UniProt Q02297); experiment: small molecules binding neuregulin-1 protein – biochemical, small-molecule microarray, fluorescence 635/667, psychiatric disease protein project, primary screen (AID 1075); conditions: NRG1 binding, 635 nm fluorescence, higher = more signal;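 note: score combines 667 nm spot fluorescence with signal to noise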
[7] = system: Neuregulin-1 EGF-like domain; experiment: small molecules binding NRG1 EGF domain – biochemical, small-molecule microarray, 635 nm fluorescence, primary screen (AID 1081); conditions: higher = more signal;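 note: binding of the protein to compounds printed on small-molecule microarray slides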
[8] = FRG1 expression reporter modulators in myotubes – cell-based, C2C12 myotubes, firefly/Renilla luciferase, luminescence, FRG1 inhibition for FSHD, primary screen (AID 1084); conditions: FRG1 promoter luciferase, higher = more signal, called active from +8 up or from −8 down
[9] = small molecules captured by biotinylated probe aFST – biochemical, small-molecule microarray, fluorescence 635/667, stem cell growth factor project, primary screen (AID 1086); conditions: higher = more signal;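 note: score merges 667 nm fluorescence with signal-to-noise of each printed compound spot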
[10] = binders of probe aHhip on microarray, primary screen, stem cell growth factor project, biochemical, small-molecule microarray, fluorescence 635/667 (AID 1087); conditions: higher = more signal;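 note: score merges spot fluorescence at 667nm with spot signal to noise ratio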
[11] = system: PRMT1 (protein arginine N-methyltransferase 1); experiment: small molecules binding arginine methyltransferase PRMT1 – biochemical, small-molecule microarray, 635 nm fluorescence, primary screen (AID 1088); conditions: higher = more signal;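 note: binding of Prmt1 protein to compounds spotted on small-molecule microarray slides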
[12] = growth effects on S. cerevisiae YJM789 – YJM789 clinical isolate, OD600, 24 h, basal, primary screen (AID 1089); conditions: higher = more signal, called active from +8 up or from −8 down;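 note: growth of clinical yeast isolate S. cerevisiae YJM 789 seeded 1000 cells per well; test concentration not given here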
[13] = S. pombe growth modifiers, basal conditions – strain 972, OD600, 24 h, no modulator, primary screen (AID 1090);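 note: basal condition with compound alone and no growth modifier present; test concentration not given here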; conditions: S. pombe 972 growth, higher = more signal, called active from +8 up or from −8 down
[14] = budding yeast growth modifiers under rapamycin – strain BY4716, OD600, 96 h, primary screen (AID 1091); note: test concentration not given here; conditions: S. cerevisiae BY4716 + rapamycin, higher = more signal, called active from +8 up or from −8 down
[15] = molecular target: Torsin-1A-interacting protein 2 (Homo sapiens) (UniProt Q8NFQ8); experiment: small molecules binding lysate-expressed LULL1 – cell lysate, human LULL1 lysate, 635/667 nm fluorescence, primary screen (AID 1092); conditions: small-molecule microarray, hLULL1 lysate binding, 635 nm fluorescence; higher = more signal;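 note: probe is lysate of COS7 cells overexpressing human LULL1; score merges per-feature 667 nm fluorescence with signal-to-noise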
[16] = optical density change of DRC41 E. coli – strain DRC41, OD650, 24 h, E. coli filamentation project, primary screen (AID 1093);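 note: MC1000 strain lacking acrAB efflux and sulA so SOS filamentation is blocked; test concentration not given here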; conditions: E. coli DRC41 growth, higher = more signal, called active from +8 up or from −8 down
[17] = probe aLefty2 binding to arrayed compounds – biochemical, biotinylated probe, 635/667 nm fluorescence, primary screen (AID 1094); conditions: small-molecule microarray, higher = more signal;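 note: score merges spot fluorescence near 667 nm with spot signal-to-noise ratio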
[18] = system: Noggin (protein binding on small-molecule microarray); experiment: small molecules binding Noggin protein – biochemical, 635/667 nm fluorescence, primary screen (AID 1095); conditions: 635 nm fluorescence, higher = more signal;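 note: score merges 667 nm feature fluorescence with signal to noise over triplicate slides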
[19] = molecular target: Neurogenic locus notch homolog protein 3 (Homo sapiens) (UniProt Q9UM47); experiment: small molecules binding NOTCH3 protein – biochemical, 635/667 nm fluorescence, primary screen (AID 1096); conditions: small-molecule microarray, 635 nm fluorescence, higher = more signal
Neurogenic locus notch homolog protein 3 (Homo sapiens), sequence (Q9UM47 whole entry, looked up): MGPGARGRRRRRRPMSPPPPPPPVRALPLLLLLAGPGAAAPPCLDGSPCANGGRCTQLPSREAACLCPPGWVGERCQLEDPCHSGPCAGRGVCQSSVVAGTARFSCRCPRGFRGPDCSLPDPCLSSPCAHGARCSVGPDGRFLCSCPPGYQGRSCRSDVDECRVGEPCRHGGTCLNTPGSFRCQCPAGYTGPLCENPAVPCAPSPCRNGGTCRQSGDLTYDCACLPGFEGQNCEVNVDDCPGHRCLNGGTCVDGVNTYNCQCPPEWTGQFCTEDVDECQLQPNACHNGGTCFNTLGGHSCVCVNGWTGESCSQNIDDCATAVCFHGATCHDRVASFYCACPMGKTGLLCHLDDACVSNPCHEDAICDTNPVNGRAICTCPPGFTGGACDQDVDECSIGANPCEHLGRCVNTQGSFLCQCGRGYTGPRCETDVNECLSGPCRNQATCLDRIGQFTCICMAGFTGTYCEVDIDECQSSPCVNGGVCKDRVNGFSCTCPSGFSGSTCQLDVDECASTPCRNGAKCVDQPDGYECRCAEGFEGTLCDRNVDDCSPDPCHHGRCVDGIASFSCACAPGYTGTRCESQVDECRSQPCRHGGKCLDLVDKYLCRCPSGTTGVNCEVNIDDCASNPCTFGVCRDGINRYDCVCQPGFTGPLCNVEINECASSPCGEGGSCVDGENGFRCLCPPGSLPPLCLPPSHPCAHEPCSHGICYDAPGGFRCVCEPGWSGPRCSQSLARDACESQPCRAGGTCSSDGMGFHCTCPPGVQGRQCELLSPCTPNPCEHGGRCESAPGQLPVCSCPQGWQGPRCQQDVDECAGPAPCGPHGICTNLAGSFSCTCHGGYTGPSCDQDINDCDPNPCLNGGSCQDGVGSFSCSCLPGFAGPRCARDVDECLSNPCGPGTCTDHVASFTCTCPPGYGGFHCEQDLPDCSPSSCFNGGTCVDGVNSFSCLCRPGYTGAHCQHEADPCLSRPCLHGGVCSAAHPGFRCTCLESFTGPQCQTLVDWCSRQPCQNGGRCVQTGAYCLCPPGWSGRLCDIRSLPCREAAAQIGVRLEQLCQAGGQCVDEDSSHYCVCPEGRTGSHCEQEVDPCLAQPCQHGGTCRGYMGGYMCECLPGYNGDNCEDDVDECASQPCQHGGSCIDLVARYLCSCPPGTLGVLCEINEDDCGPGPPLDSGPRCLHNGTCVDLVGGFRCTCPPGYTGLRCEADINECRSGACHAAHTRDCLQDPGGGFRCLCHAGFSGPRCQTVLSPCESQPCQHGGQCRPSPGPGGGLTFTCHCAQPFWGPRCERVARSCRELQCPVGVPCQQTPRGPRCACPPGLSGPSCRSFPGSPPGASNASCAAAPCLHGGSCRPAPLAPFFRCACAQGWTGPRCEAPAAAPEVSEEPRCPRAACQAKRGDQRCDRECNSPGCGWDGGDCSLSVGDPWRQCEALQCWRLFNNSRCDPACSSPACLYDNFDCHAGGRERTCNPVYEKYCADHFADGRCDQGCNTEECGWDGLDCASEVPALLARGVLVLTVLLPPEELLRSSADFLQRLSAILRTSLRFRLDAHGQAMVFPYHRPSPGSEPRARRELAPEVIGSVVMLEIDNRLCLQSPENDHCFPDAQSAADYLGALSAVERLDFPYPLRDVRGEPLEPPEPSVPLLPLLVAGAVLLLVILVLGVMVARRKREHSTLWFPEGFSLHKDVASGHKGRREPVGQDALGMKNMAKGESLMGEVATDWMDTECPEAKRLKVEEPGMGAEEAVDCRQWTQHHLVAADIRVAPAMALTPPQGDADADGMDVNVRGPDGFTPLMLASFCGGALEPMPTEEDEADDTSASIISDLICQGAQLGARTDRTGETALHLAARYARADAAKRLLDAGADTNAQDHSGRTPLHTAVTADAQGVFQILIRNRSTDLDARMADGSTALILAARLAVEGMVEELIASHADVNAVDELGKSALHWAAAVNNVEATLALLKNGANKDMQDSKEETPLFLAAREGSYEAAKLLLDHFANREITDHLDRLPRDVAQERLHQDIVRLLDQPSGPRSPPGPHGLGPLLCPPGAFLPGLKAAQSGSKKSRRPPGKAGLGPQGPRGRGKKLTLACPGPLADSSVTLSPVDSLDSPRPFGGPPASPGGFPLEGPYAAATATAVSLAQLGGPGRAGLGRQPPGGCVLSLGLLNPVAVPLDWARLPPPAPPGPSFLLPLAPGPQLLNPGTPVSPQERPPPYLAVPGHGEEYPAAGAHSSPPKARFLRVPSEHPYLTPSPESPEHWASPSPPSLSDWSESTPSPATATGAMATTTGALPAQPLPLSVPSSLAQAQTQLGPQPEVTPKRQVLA

[20] = probe aEGFR binding to arrayed compounds – biochemical, biotinylated probe, 635/667 nm fluorescence, primary screen (AID 1097); conditions: small-molecule microarray, higher = more signal;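 note: probe is a biotinylated anti-EGFR antibody binding compounds printed on slides; score combines fluorescence near 667 nm and signal to noise of each spot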

Compound | composite z-score [1] | composite z-score [2] | composite z-score [3] | composite z-score [4] | composite z-score [5] | composite z-score [6] | composite z-score [7] | z-score [8] | composite z-score [9] | composite z-score [10] | composite z-score [11] | z-score [12] | z-score [13] | z-score [14] | composite z-score [15] | z-score [16] | composite z-score [17] | composite z-score [18] | composite z-score [19] | composite z-score [20]
Cc1ccccc1C(O)C1C=CC2C(=O)N(C)C(=O)C2N1N(c1ccccc1)c1ccccc1 (stereo not given) | 1.01 | -0.038 | 0.149 | 0.113 | 0.483 | -0.53 | -0.878 | -0.0079 (inactive) | 0.606 | 0.0077 | -0.437 | 0.787 (inactive) | 0.503 (inactive) | 0.753 (inactive) | -0.604 | -0.717 (inactive) | 0.756 | -0.177 | -0.899 | 0.409
C=CCC(OC(C)=O)[C@@H]1[C@@H](N(Cc2cccc3ccccc23)C(=O)Cc2ccc(F)cc2)c2cc(OCCCO)ccc2N1C(=O)c1ccc2ccccc2n1 (stereo not given in full) | 0.258 | -0.0938 | 0.0631 | 0.0908 | 0.179 | 0.0429 | -0.429 | -1.11 (inactive) | 0.382 | 0.347 | -0.293 | -0.145 (inactive) | 0.732 (inactive) | -0.342 (inactive) | 0.511 | 0.265 (inactive) | 0.15 | -0.283 | 0.104 | -0.0897
COCCCNC(=O)[C@@]1(Cc2ccccc2N=[N+]=[N-])N=C(c2ccc(OCCCO)cc2)O[C@H]1c1ccccc1 | 0.6 | 2.55 | 0.153 | 0.904 | 0.629 | 1.38 | 1.17 | -1.98 (inactive) | 0.404 | 0.212 | 1.55 | -0.22 (inactive) | -1.17 (inactive) | 0.388 (inactive) | 3.1 | 0.478 (inactive) | 0.0894 | 0.923 | 0.74 | -0.096
O=C1O[C@H](c2ccccc2)[C@H](c2ccccc2)N2[C@H]1[C@@H](C(=O)O)[C@]1(C(=O)Nc3ccc(C#CC4=CCCCC4)cc31)[C@H]2c1ccc(O)cc1 | -0.261 | -0.208 | -0.0899 | 0.728 | 0.769 | 0.92 | 1.13 | -0.179 (inactive) | 0.189 | -0.121 | 1.54 | -0.206 (inactive) | -0.113 (inactive) | -0.776 (inactive) | 2.65 | -0.911 (inactive) | 0.0169 | 0.653 | 0.966 | -0.0353
CCOC(=O)[C@H]1[C@@H]2C(=O)N3CCC[C@H]3[C@H](O[Si](C(C)C)(C(C)C)C(C)C)[C@H]2C=C2CCN(S(=O)(=O)c3ccc(C)cc3)C[C@H]21 | -0.646 | 0.336 | -0.118 | 0.248 | 0.966 | 0.319 | 1.08 | -0.647 (inactive) | 0.125 | -0.164 | 1.55 | -0.212 (inactive) | -0.772 (inactive) | 1.04 (inactive) | 2.38 | -0.717 (inactive) | -0.0795 | 0.55 | 1.09 | -0.0978
